Experiments:
Test in all cases: PBM binding z-score (relative to random genomic background probes); higher = stronger binding; sequences stand for … in GC…GCGATTGACAGCGTAGAATGAAGG
[1] = test system: RARb homodimer (NR concentration 270 nM)
Summary of the method: (§1)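 Ligand-free nuclear receptor dimers were bound for 1 h to custom Agilent 4×180K protein-binding microarrays. Detection used antibodies against each partner (one per run). Binding z-scores rest on regression-normalized fluorescence, with random background probes as the reference.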

[2] = test system: RARg:RXRa (NR concentration 270 nM, RXRa partner concentration 90 nM)
Summary of the method: as §1

[3] = test system: RARg homodimer (NR concentration 270 nM)
Summary of the method: as §1

[4] = test system: RXRa DBDmut IVT, anti-RXR (DBD mutation: RXRa K156A/R161A, NR concentration 90 nM)
Summary of the method: as §1

[5] = test system: RXRa homodimer (NR concentration 180 nM)
Summary of the method: as §1

[6] = test system: THRa:RXRa (NR concentration 90 nM, RXRa partner concentration 90 nM)
Summary of the method: as §1

[7] = test system: THRa homodimer (NR concentration 90 nM)
Summary of the method: as §1

[8] = test system: VDR homodimer (NR concentration 270 nM)
Summary of the method: as §1

CCGACTGGGGCAAAGGTTACCAGACTCAGTACGA
PBM binding z-score [1]: 2.19
PBM binding z-score [2]: 3.65
PBM binding z-score [3]: 1.61
PBM binding z-score [4]: -0.175
PBM binding z-score [5]: 3.93
PBM binding z-score [6]: 1.73
PBM binding z-score [7]: -0.362
PBM binding z-score [8]: 0.000123

CCAGACAGGTGAACGGTAACTCAGTCTGGTACGC
PBM binding z-score [1]: 0.435
PBM binding z-score [2]: 0.292
PBM binding z-score [3]: 0.535
PBM binding z-score [4]: -0.0435
PBM binding z-score [5]: 0.416
PBM binding z-score [6]: 0.0165
PBM binding z-score [7]: -0.646
PBM binding z-score [8]: -0.453

ATATGTAGGTTACAGCCGGGTCATTCAGGCTATG
PBM binding z-score [1]: 2.93
PBM binding z-score [2]: 4.28
PBM binding z-score [3]: 2.25
PBM binding z-score [4]: 0.721
PBM binding z-score [5]: 3.34
PBM binding z-score [6]: 3.57
PBM binding z-score [7]: 1.89
PBM binding z-score [8]: 2.96

GCTCGGAGGACAAGGTCCGAGCTTTGTCCGTAGA
PBM binding z-score [1]: 0.2
PBM binding z-score [2]: -0.185
PBM binding z-score [3]: 0.242
PBM binding z-score [4]: -0.26
PBM binding z-score [5]: -0.792
PBM binding z-score [6]: 0.554
PBM binding z-score [7]: -0.414
PBM binding z-score [8]: -0.775

CCTACTGGGCCATCCAGAGGTCATTGATCATATG
PBM binding z-score [1]: 4.32
PBM binding z-score [2]: 4.63
PBM binding z-score [3]: 3.39
PBM binding z-score [4]: 0.256
PBM binding z-score [5]: 3.69
PBM binding z-score [6]: 3.29
PBM binding z-score [7]: 1.41
PBM binding z-score [8]: 3.33

GATACAGGGTAAAGGCCAGAGTACGCGTATTGAT
PBM binding z-score [1]: 0.909
PBM binding z-score [2]: 0.831
PBM binding z-score [3]: 0.93
PBM binding z-score [4]: -0.389
PBM binding z-score [5]: 0.877
PBM binding z-score [6]: 0.316
PBM binding z-score [7]: -0.482
PBM binding z-score [8]: -0.0194

TTACCAAGGTGATAGGTCGTTGATGCACGCCTTG
PBM binding z-score [1]: 0.852
PBM binding z-score [2]: 0.727
PBM binding z-score [3]: 0.286
PBM binding z-score [4]: -0.12
PBM binding z-score [5]: 1.51
PBM binding z-score [6]: 1.25
PBM binding z-score [7]: 0.482
PBM binding z-score [8]: 0.256

GAAACAGGGTCAGCTAGAGGCCAGAGTATGGAAA
PBM binding z-score [1]: 3.26
PBM binding z-score [2]: 6.78
PBM binding z-score [3]: 4.43
PBM binding z-score [4]: 1.52
PBM binding z-score [5]: 4.28
PBM binding z-score [6]: 3.13
PBM binding z-score [7]: 0.117
PBM binding z-score [8]: 0.821

ATCACTAGGTAAAAGTTCAGTGAATCCCGAGGAT
PBM binding z-score [1]: 2.5
PBM binding z-score [2]: 2.11
PBM binding z-score [3]: 1.85
PBM binding z-score [4]: 0.717
PBM binding z-score [5]: 1.85
PBM binding z-score [6]: 1.32
PBM binding z-score [7]: 0.468
PBM binding z-score [8]: 1.8

ACTATTAGTTGACTGAGGGCAACCGATACGACGC
PBM binding z-score [1]: 1.72
PBM binding z-score [2]: 0.837
PBM binding z-score [3]: 1.38
PBM binding z-score [4]: 1
PBM binding z-score [5]: 0.572
PBM binding z-score [6]: 1.91
PBM binding z-score [7]: 1.06
PBM binding z-score [8]: 1.71

ATATCTAGGTTACATCCGGGTCATTCAGGCTATG
PBM binding z-score [1]: 3.15
PBM binding z-score [2]: 3.37
PBM binding z-score [3]: 2.49
PBM binding z-score [4]: 1.4
PBM binding z-score [5]: 2.78
PBM binding z-score [6]: 3.94
PBM binding z-score [7]: 3.37
PBM binding z-score [8]: 3.63

ATCGAAAGGTCGACGAGGTCAGTATACACCGTTT
PBM binding z-score [1]: 4.63
PBM binding z-score [2]: 5.73
PBM binding z-score [3]: 5.72
PBM binding z-score [4]: 2.48
PBM binding z-score [5]: 5.75
PBM binding z-score [6]: 4.67
PBM binding z-score [7]: 2.54
PBM binding z-score [8]: 4.57

CCCAGCAGGCCAATCTGGGTCACTCAAGGCTTGA
PBM binding z-score [1]: 2.53
PBM binding z-score [2]: 1.29
PBM binding z-score [3]: 1.5
PBM binding z-score [4]: -0.496
PBM binding z-score [5]: 0.923
PBM binding z-score [6]: 3.73
PBM binding z-score [7]: 0.49
PBM binding z-score [8]: -0.172

CTACCAAGGTGAACAAGGTCATTGATTACTATTC
PBM binding z-score [1]: 3.82
PBM binding z-score [2]: 3.75
PBM binding z-score [3]: 3.4
PBM binding z-score [4]: 2.28
PBM binding z-score [5]: 4.27
PBM binding z-score [6]: 4.18
PBM binding z-score [7]: 3.41
PBM binding z-score [8]: 4.4

CCTGCTTGGTCATGGTCAGCTAATCTACAGTATG
PBM binding z-score [1]: 0.424
PBM binding z-score [2]: 0.464
PBM binding z-score [3]: 0.774
PBM binding z-score [4]: 0.252
PBM binding z-score [5]: 0.162
PBM binding z-score [6]: -0.0915
PBM binding z-score [7]: -0.506
PBM binding z-score [8]: -0.205

CAGCCTAGGTCAGGGCCTGTATAGGAGGAACGTT
PBM binding z-score [1]: 2.38
PBM binding z-score [2]: 2.68
PBM binding z-score [3]: 3.88
PBM binding z-score [4]: -0.731
PBM binding z-score [5]: 1.46
PBM binding z-score [6]: 1.88
PBM binding z-score [7]: -0.108
PBM binding z-score [8]: -0.924

AGAACGAGGTCAATGAGTTGATAGCACGGGTGGC
PBM binding z-score [1]: 3.94
PBM binding z-score [2]: 5.78
PBM binding z-score [3]: 5.81
PBM binding z-score [4]: 4.11
PBM binding z-score [5]: 6.03
PBM binding z-score [6]: 3.94
PBM binding z-score [7]: 2.08
PBM binding z-score [8]: 5.27

AACTCTAGGTAAAGTTCAGTGAAAGATCGATAGA
PBM binding z-score [1]: 2.3
PBM binding z-score [2]: 1.97
PBM binding z-score [3]: 2.32
PBM binding z-score [4]: 1.44
PBM binding z-score [5]: 1.19
PBM binding z-score [6]: 0.938
PBM binding z-score [7]: -0.396
PBM binding z-score [8]: 1.64

ATACCAAGGCGATCGTGAGGTCGTTGATACTAAC
PBM binding z-score [1]: 0.905
PBM binding z-score [2]: 0.636
PBM binding z-score [3]: 0.0519
PBM binding z-score [4]: 0.303
PBM binding z-score [5]: 0.794
PBM binding z-score [6]: 2.26
PBM binding z-score [7]: 1.5
PBM binding z-score [8]: 1.85

GTTAGCAGGCCATTTGGGTCACTCAATGACGGGC
PBM binding z-score [1]: 1.8
PBM binding z-score [2]: 1.15
PBM binding z-score [3]: 1.5
PBM binding z-score [4]: 0.133
PBM binding z-score [5]: 0.847
PBM binding z-score [6]: 1.79
PBM binding z-score [7]: 0.575
PBM binding z-score [8]: 0.779

GGAATGAGGGCATTCGAGTTGATAGCATGGCGAT
PBM binding z-score [1]: 0.662
PBM binding z-score [2]: 1.15
PBM binding z-score [3]: 1.22
PBM binding z-score [4]: 3.43
PBM binding z-score [5]: 0.995
PBM binding z-score [6]: 3.3
PBM binding z-score [7]: 0.191
PBM binding z-score [8]: 3.8

TCTGCTAGGACAGTTGGTCAGCTAACGAGCTGCC
PBM binding z-score [1]: -0.304
PBM binding z-score [2]: -0.493
PBM binding z-score [3]: -0.356
PBM binding z-score [4]: -0.0894
PBM binding z-score [5]: -0.639
PBM binding z-score [6]: -0.274
PBM binding z-score [7]: -0.784
PBM binding z-score [8]: -1.13

TTGCCTAGGTCATGGGCCAGTATACCACGCGAAC
PBM binding z-score [1]: 3.1
PBM binding z-score [2]: 4.39
PBM binding z-score [3]: 4.41
PBM binding z-score [4]: 0.413
PBM binding z-score [5]: 3.94
PBM binding z-score [6]: 3.35
PBM binding z-score [7]: 1.54
PBM binding z-score [8]: 0.622

ATCTCTAGGTAACAGGTTCAGTGAAAGAGAGGAC
PBM binding z-score [1]: 1.15
PBM binding z-score [2]: 0.818
PBM binding z-score [3]: 0.667
PBM binding z-score [4]: 0.757
PBM binding z-score [5]: 0.828
PBM binding z-score [6]: 1.58
PBM binding z-score [7]: 1.34
PBM binding z-score [8]: 2.78

TCATATAGGTAAAAGGGGAAAGTCGGTGTGGTAA
PBM binding z-score [1]: 0.789
PBM binding z-score [2]: 0.447
PBM binding z-score [3]: 0.236
PBM binding z-score [4]: 1.95
PBM binding z-score [5]: 1.19
PBM binding z-score [6]: 0.512
PBM binding z-score [7]: 0.383
PBM binding z-score [8]: 0.386

CCGTCTGGGGCAAAGGTTACCATACTCAGTACGA
PBM binding z-score [1]: 2.21
PBM binding z-score [2]: 3.55
PBM binding z-score [3]: 1.87
PBM binding z-score [4]: 0.589
PBM binding z-score [5]: 3.51
PBM binding z-score [6]: 1.74
PBM binding z-score [7]: -0.0764
PBM binding z-score [8]: -0.106

CAAATTAGGTCAAAGGTCAAAGTCGAGCCAACCA
PBM binding z-score [1]: 5.41
PBM binding z-score [2]: 9.09
PBM binding z-score [3]: 7.57
PBM binding z-score [4]: 3.17
PBM binding z-score [5]: 10.4
PBM binding z-score [6]: 4.76
PBM binding z-score [7]: 2.4
PBM binding z-score [8]: 3.43

TCTACTAGGTCAACGATGGTCAGCTAATCTGCTA
PBM binding z-score [1]: 3.59
PBM binding z-score [2]: 4.28
PBM binding z-score [3]: 5.16
PBM binding z-score [4]: 1.89
PBM binding z-score [5]: 3.07
PBM binding z-score [6]: 3.2
PBM binding z-score [7]: 1.37
PBM binding z-score [8]: 0.629
